This is a sample that favours compounds with a hit; in the whole collection about 5.4% have one here.
AHR act = activates the human aryl hydrocarbon receptor. P35869. AHR-responsive luciferase reporter cells, luminescence. activation, % at 5 µM. hit rate 2.5% among 320,000. AID 2796; in the data active = activation above about 47%;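 note: 0% = vehicle wells and 100% = reference agonist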
Target sequence (P35869 whole entry, looked up): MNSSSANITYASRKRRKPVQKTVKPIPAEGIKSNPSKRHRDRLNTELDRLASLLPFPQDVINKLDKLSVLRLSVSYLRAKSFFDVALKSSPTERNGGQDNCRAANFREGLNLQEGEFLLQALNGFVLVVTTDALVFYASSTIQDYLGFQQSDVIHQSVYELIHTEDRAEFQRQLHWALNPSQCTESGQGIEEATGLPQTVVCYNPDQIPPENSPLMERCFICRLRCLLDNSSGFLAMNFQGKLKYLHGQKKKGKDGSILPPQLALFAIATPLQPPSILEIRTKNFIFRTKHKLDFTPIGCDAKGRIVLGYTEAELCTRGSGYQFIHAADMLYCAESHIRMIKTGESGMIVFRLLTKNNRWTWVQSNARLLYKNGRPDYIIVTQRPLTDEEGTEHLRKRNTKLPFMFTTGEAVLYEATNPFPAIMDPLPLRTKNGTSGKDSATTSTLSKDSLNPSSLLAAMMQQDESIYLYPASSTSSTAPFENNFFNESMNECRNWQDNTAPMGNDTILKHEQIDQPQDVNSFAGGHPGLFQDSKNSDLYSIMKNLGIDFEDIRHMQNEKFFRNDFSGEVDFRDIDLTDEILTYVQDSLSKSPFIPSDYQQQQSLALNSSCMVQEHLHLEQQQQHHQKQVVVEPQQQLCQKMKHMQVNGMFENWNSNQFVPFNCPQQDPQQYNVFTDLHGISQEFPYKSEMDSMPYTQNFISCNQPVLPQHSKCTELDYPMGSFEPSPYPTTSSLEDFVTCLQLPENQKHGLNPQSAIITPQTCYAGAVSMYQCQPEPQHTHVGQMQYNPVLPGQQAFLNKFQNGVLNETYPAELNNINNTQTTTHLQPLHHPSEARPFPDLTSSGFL
NR0B1 inh = inhibitors of human orphan nuclear receptor DAX1 (NR0B1); P51843; HEK293 Gal4-DAX1 luciferase reporter, luminescence; inhibition, % at 6.75 µM; hit rate 0.99% among 340,000; AID 504766;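 active = inhibition above the mean over all tested compounds plus 3 SD, cut at about 4.2% in these data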;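 note: 0% = DAX1-transfected cells with DMSO and 100% = empty-vector control cells with DMSO; inhibition shows as a rise in luminescence from relieved DAX1 repression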
HSF-1 act = increases HSF-1 driven luciferase reporter signal | NIH3T3-HGL HSF-1 luciferase reporter, MG132, 8 h; 100% = twice DMSO control signal | activation, % at 9 µM | hit rate 1.7% among 300,000;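 active = mean replicate activation of at least 50% with a set share of replicates each reaching 50%; inconclusive = only one of those two conditions met; inactive = mean below 50% and too few replicates reaching it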;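 note: 0% = median of the neutral control wells and 100% = twice that signal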
GAA850 FXN act = activators of GAA850 frataxin (FXN) promoter. HEK293 lucGAA850 FXN promoter luciferase reporter, 24 h; percent of 10 µM SAHA response. activation, % at 6 µM. hit rate 0.56% among 360,000;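 active = activation above the average of all compounds screened plus 3 SD, cutoff fixed separately per campaign, cut at about 7.5% in these data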;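 note: 0% = DMSO wells and 100% = 10 µM SAHA wells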
HSF1 inh = HSF1 inhibition. AID 2098. hit rate 0.77% among 300,000. NIH3T3-HGL HSE-luciferase, MG132-induced, luminescence 8 h; stronger effect = lower value. activity change, negative = inhibition, % at 7.5 µM (by protocol);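 active = more than half of replicate wells show activity change below -50%, luminescence cut by over half; inconclusive = some wells, but at most half, below -50%; inactive = no replicate well below -50%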;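 note: luciferase reports HSF-1 transcriptional activity via heat shock element; 0% = median of DMSO wells and -100% = zero luminescence signal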
Active calls of the source: *; ? = inconclusive; / = not tested or not shown.

SMILES | AHR act | NR0B1 inh | HSF-1 act | GAA850 FXN act | HSF1 inh
Clc1ccc(-n2cc(COCc3ccccc3)nn2)cc1 | 2 | 0 | 61* | 6 | 28
Cc1cc(C)cc(C(O)c2ncc(-c3ccc(C(F)(F)F)cc3)[nH]2)c1 (centres undefined) | / | / | / | -1 | /
CC1CC(C)CN(C(=O)c2nn(C)c3c2CSc2ccccc2-3)C1 (centres undefined) | 14 | 1 | -32 | -1 | -19
CSc1nc2sc3c(c2c(=O)n1C)CCC3 | 0 | 1 | 4 | 3 | -7
CCN(CC)c1ncnc2c1cnn2Cc1ccc(C)cc1 | 0 | 0 | -6 | 4 | 5
C=CCOc1ccc(/C=N/Nc2ccccn2)cc1OC | 55* | 2 | 66* | 7 | 29
O=C(c1ccc(CS(=O)c2ccccc2Cl)o1)N1CCN(C2CCCCC2)CC1 (centres undefined) | / | 1 | / | -3 | /
CCc1nc2ccc(C(=O)N3CCNC(=O)C3)cn2c1N(C)CCC(C)C | / | / | / | 0 | /
COc1cc(OC)c(NC(=O)c2ccc(F)cc2)cc1Cl | 2 | 0 | -10 | 1 | -4
O=C(Nc1ccc(OC(F)(F)F)cc1)c1cnccn1 | -1 | 6.4* | 23 | 3 | 10
CCCNC(=O)c1ccc(N2CCC3(CC2)CC(c2cccc(Br)c2)=NO3)c(NC(=O)c2ccc(Cl)c([N+](=O)[O-])c2)c1 | -1 | 1 | -20 | 1 | -1
Cc1ccc(N2C(=O)NC(NS(=O)(=O)c3ccc(C)cc3)(C(F)(F)F)C2=O)cc1 (centres undefined) | -2 | 0 | -3 | 1 | 7
O=C(COC(=O)c1ccc(F)cc1F)NCc1ccc2c(c1)OCO2 | 1 | 1 | / | -2 | /
Cc1ccc(C)c(C(=O)CSc2nnnn2C(C)C)c1 | 5 | 2 | 13 | 0 | 11
O=C(N/N=C/c1ccc2c(c1)OCO2)c1ccccn1 | 42 | -1 | 23 | -1 | 1
O=S1(=O)CC=C(CSC(=S)NC2CCS(=O)(=O)C2)C1 (centres undefined) | 0 | 4.3* | 6 | -1 | -2
O=C(Nc1ccc(N2CCOCC2)cc1)c1ccc([N+](=O)[O-])o1 | 4 | 1 | 146* | 2 | 128
CC(C)(C)c1ccc(N2C(=O)Cc3c2nc(N)c(C#N)c3N)cc1 | 76* | 1 | 8 | 2 | -4
O=C(N/N=C/c1cc2c(cc1Br)OCO2)c1cc2ccccc2o1 | 44 | 0 | -18 | 1 | -1
Cn1c(NCc2cccs2)nc2ccccc21 | 49* | 2 | 20 | 2 | 3
CCNC(=S)/N=C(\N)Nc1nc(C)c2cc(C)ccc2n1 | 77* | 4.6* | 45 | 7 | 24
Cc1cc(NC(=O)CSc2nc(C(C)C)nc3ccccc23)no1 | 0 | -1 | 16 | -2 | 10
Cc1ccc(C(=O)c2ccccc2C(=O)OCC(=O)NCCc2ccc(Cl)cc2Cl)cc1 | 0 | 0 | 54* | 3 | 31
N#C/C(=C/c1ccc(-c2cc(C(=O)O)cc(C(=O)O)c2)o1)c1nc2ccccc2s1 | 1 | / | 21 | / | 8
COc1cccc2sc(Nc3nc(-c4ccccn4)cs3)nc12 | 39 | -3 | 128* | -16 | 100
SMILES | AHR act | NR0B1 inh | HSF-1 act | GAA850 FXN act | HSF1 inh
C/C(=N\NC(=O)c1cccc(S(=O)(=O)N2CCCC2)c1)c1ccc(OCC(=O)N(C)C)cc1 | 7 | -2 | -12 | 0 | 1
CCOc1ccc(C(=O)NCC2CCN(CC3CCCCC3)CC2)cc1 | / | 0 | 3 | 1 | 5
CN(CC(=O)Nc1ccccc1Br)C(=O)CN1CCN(Cc2cccc(Cl)c2)CC1 | 1 | 2 | / | 0 | /
Cc1cc(C)n(-c2cc(C(C)(C)C)nc3c(-c4ccccc4)cnn23)n1 | 0 | 5.2* | / | 3 | /
COc1cccc(/C=N/NC(=O)c2c(-c3ccccc3)noc2C)c1 | 22 | -2 | 15 | -2 | 20
Cc1nc2ccccc2n1/N=C/c1ccc([N+](=O)[O-])s1 | 52* | -3 | 18 | 0 | 8
CNC(=S)N(CCc1ccc(OC)c(OC)c1)C1CC(=O)N(c2ccccc2)C1=O (centres undefined) | 3 | 5.0* | 49 | 6 | 9
CC1CCCN(c2nc(NCc3ccco3)nc(N)c2[N+](=O)[O-])C1 (centres undefined) | 11 | -1 | 7 | 5 | -5
CCOc1ccccc1NC(=O)CSc1nc2cc(O)ccc2c(=O)n1-c1ccc(OC)c(OC)c1 | 0 | -1 | 14 | -1 | 15
FC(F)(F)c1cc(Cl)c2nc(-c3ccccc3)cn2c1 | 74* | 3 | ? | 5 | 22
Cc1ccc2nc3n(c(=O)c2c1)-c1ccccc1C(=O)NC3Cc1ccc(O)cc1 (centres undefined) | 1 | / | / | / | /
Cc1ccc(CNC(=O)C(=O)NCC2OCCN2S(=O)(=O)c2ccc(Cl)cc2)cc1 (centres undefined) | 6 | -1 | 10 | -2 | 0
O=C(CSc1ccccc1)NCCc1ccccc1 | 1 | 5.6* | 31 | 3 | 5
C[C@H](CO)N1C[C@H](C)[C@@H](CN(C)S(=O)(=O)c2ccc(F)cc2)Oc2ccc(NC(=O)NC3CCCCC3)cc2C1=O | 0 | 0 | / | -1 | /
O=C(/C=C/c1ccco1)Nc1ccccc1N1CCCC1 | 73* | -2 | 7 | -2 | 0
COc1ccc(Cn2nnnc2C(c2ccccc2Cl)N2CCC(C(N)=O)CC2)cc1 (centres undefined) | 4 | -1 | -64 | -2 | -51*
Cc1ccc(-c2nc(N/N=C/c3ccncc3)c3ccccc3n2)cc1 | 64* | -4 | 35 | 1 | 32
CC(C)(C)OC(=O)N1CCC2(CC1)C(C#N)=C(N)OC1=C2C(=O)CCC1 | 2 | 0 | -17 | -3 | -2
COc1cc(C(C)=O)ccc1OCC(=O)NCc1ccccc1CN1CCCC1 | / | 1 | / | -1 | /
Cc1ccc2nc(/C(C#N)=C\c3ccc(N4CCOCC4)o3)[nH]c2c1 | 43 | 0 | 21 | 3 | 13
CCOc1ccc(CNC2CCCc3ccccc32)cc1 (centres undefined) | 6 | 9.1* | 12 | 0 | -7
Cc1ccccc1N(CC(=O)Nc1ccc(F)cc1)S(C)(=O)=O | 69* | 0 | 5 | 1 | 0
Cc1cccnc1NC(=S)Nc1ncccc1C | -1 | 4.8* | 49 | 6 | 25
Cc1cccc(NC(=O)CSc2nnc(-c3ccco3)c(-c3ccco3)n2)c1C | 5 | 0 | 89* | 2 | 57
CCC(=O)N1CCc2cc(S(=O)(=O)N3CCN(c4ccccc4Cl)CC3)ccc21 | -2 | 0 | -5 | 0 | -1
CC(=O)c1c(C)[nH]c(C(=O)Nc2cccnc2)c1C | 57* | 2 | 7 | -2 | -2
C/C(=C\C(=O)N1CCc2ccccc21)C(=O)O | 16 | 4.3* | 7 | 0 | 0
CC(C)(C)C1CCC(=NNC(=O)c2ccccc2-n2cccc2)CC1 (centres undefined) | 70* | -1 | 10 | 3 | 3
COCc1cc(C)nc2sc(C(=O)N3CCCC3)c(N)c12 | 76* | 0 | 9 | 1 | -4
Cc1ccc(Cn2c(Sc3ncccn3)nc3c2c(=O)[nH]c(=O)n3C)cc1 | 0 | 1 | -73 | -2 | -65*
